Test [1] in a line: binders of probe aFSTL3 on microarray, primary screen, stem cell growth factor project, biochemical, small-molecule microarray, fluorescence 635/667 (AID 1064).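 Further: measures binding of the biotinylated anti-FSTL3 antibody to printed compounds.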 The settings on record: higher = more signal.
Test [2] is described as follows: binders from COS7 lysate, DM2A8 probe, primary screen, torsin A project, cell lysate, small-molecule microarray, fluorescence 635/667 (AID 1065). The settings on record: higher = more signal, COS7 lysate expressing mutant human TOR1A.
Test [3] is described as follows: binders of probe aFGF2 on microarray, primary screen, stem cell growth factor project, biochemical, small-molecule microarray, fluorescence 635/667 (AID 1067).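 Further: measures binding of biotinylated aFGF2 protein to printed compounds on slides; z-score merges feature fluorescence and signal-to-noise across triplicate slides.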 Conditions: higher = more signal.
Test [4] is described as follows: binders of probe aFGF10 on microarray, primary screen, stem cell growth factor project, biochemical, small-molecule microarray, fluorescence 635/667 (AID 1071).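 Further: score merges 667 nm spot intensity and signal to noise from triplicate slides.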 Conditions: higher = more signal.
The target of test [5] is Neurogenic locus notch homolog protein 2 (Homo sapiens) (UniProt Q04721). As to the kind of experiment: Notch2 binders on small-molecule microarrays, primary screen, biochemical, small-molecule microarray, 635 nm fluorescence, stem cell growth factors (AID 1073). The settings on record: Notch2 binding, higher = more signal.
The target in test [6] is Pro-neuregulin-1, membrane-bound isoform (Homo sapiens) (UniProt Q02297). As to the kind of experiment: NRG1 binders on small-molecule microarrays, primary screen, psychiatric disease protein project, biochemical, small-molecule microarray, fluorescence 635/667 (AID 1075).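 Further: score combines 667 nm spot fluorescence with signal to noise.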 Conditions: NRG1 binding, 635 nm fluorescence, higher = more signal.
Test [7] has as its system Neuregulin-1 EGF-like domain. As to the kind of experiment: binders of neuregulin-1 EGF-like domain, primary screen, biochemical, small-molecule microarray, 635 nm fluorescence (AID 1081).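 Further: binding of the protein to compounds printed on small-molecule microarray slides.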 The settings on record: small-molecule microarray binding, higher = more signal.
The nature of test [8]: FRG1 promoter luciferase signal modulators, primary screen, FRG1 inhibition for FSHD, cell-based, C2C12 myotubes, firefly/Renilla luciferase, luminescence (AID 1084). The settings on record: higher = more signal, called active from +8 up or from −8 down.
The nature of test [9]: binders of probe aFST on microarray, primary screen, stem cell growth factor project, biochemical, small-molecule microarray, fluorescence 635/667 (AID 1086).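 Further: score merges 667 nm fluorescence with signal-to-noise of each printed compound spot.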 The settings on record: higher = more signal.
The nature of test [10]: binders of probe aHhip on microarray, primary screen, stem cell growth factor project, biochemical, small-molecule microarray, fluorescence 635/667 (AID 1087).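 Further: score merges spot fluorescence at 667nm with spot signal to noise ratio.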 The settings on record: higher = more signal.

The source made the active and inactive calls.

Pro-neuregulin-1, membrane-bound isoform (Homo sapiens), sequence (Q02297 whole entry, looked up, the tested form may be a part, canonical isoform): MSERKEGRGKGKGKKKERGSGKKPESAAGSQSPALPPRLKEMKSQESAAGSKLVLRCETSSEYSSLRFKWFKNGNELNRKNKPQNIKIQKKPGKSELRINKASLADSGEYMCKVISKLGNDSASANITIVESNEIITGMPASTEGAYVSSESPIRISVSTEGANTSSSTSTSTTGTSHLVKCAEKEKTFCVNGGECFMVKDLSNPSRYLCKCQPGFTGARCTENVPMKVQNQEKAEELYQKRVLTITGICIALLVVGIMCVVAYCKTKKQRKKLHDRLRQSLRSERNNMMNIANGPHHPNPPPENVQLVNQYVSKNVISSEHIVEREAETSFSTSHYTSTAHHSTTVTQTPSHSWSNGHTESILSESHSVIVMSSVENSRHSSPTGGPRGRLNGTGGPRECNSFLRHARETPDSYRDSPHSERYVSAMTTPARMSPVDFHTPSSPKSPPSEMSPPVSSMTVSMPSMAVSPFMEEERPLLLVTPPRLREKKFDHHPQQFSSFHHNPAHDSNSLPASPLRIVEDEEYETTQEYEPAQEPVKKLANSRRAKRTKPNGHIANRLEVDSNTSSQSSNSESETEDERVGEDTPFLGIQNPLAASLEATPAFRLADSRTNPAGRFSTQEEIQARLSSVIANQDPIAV
Neurogenic locus notch homolog protein 2 (Homo sapiens), sequence (Q04721 whole entry, looked up, canonical isoform): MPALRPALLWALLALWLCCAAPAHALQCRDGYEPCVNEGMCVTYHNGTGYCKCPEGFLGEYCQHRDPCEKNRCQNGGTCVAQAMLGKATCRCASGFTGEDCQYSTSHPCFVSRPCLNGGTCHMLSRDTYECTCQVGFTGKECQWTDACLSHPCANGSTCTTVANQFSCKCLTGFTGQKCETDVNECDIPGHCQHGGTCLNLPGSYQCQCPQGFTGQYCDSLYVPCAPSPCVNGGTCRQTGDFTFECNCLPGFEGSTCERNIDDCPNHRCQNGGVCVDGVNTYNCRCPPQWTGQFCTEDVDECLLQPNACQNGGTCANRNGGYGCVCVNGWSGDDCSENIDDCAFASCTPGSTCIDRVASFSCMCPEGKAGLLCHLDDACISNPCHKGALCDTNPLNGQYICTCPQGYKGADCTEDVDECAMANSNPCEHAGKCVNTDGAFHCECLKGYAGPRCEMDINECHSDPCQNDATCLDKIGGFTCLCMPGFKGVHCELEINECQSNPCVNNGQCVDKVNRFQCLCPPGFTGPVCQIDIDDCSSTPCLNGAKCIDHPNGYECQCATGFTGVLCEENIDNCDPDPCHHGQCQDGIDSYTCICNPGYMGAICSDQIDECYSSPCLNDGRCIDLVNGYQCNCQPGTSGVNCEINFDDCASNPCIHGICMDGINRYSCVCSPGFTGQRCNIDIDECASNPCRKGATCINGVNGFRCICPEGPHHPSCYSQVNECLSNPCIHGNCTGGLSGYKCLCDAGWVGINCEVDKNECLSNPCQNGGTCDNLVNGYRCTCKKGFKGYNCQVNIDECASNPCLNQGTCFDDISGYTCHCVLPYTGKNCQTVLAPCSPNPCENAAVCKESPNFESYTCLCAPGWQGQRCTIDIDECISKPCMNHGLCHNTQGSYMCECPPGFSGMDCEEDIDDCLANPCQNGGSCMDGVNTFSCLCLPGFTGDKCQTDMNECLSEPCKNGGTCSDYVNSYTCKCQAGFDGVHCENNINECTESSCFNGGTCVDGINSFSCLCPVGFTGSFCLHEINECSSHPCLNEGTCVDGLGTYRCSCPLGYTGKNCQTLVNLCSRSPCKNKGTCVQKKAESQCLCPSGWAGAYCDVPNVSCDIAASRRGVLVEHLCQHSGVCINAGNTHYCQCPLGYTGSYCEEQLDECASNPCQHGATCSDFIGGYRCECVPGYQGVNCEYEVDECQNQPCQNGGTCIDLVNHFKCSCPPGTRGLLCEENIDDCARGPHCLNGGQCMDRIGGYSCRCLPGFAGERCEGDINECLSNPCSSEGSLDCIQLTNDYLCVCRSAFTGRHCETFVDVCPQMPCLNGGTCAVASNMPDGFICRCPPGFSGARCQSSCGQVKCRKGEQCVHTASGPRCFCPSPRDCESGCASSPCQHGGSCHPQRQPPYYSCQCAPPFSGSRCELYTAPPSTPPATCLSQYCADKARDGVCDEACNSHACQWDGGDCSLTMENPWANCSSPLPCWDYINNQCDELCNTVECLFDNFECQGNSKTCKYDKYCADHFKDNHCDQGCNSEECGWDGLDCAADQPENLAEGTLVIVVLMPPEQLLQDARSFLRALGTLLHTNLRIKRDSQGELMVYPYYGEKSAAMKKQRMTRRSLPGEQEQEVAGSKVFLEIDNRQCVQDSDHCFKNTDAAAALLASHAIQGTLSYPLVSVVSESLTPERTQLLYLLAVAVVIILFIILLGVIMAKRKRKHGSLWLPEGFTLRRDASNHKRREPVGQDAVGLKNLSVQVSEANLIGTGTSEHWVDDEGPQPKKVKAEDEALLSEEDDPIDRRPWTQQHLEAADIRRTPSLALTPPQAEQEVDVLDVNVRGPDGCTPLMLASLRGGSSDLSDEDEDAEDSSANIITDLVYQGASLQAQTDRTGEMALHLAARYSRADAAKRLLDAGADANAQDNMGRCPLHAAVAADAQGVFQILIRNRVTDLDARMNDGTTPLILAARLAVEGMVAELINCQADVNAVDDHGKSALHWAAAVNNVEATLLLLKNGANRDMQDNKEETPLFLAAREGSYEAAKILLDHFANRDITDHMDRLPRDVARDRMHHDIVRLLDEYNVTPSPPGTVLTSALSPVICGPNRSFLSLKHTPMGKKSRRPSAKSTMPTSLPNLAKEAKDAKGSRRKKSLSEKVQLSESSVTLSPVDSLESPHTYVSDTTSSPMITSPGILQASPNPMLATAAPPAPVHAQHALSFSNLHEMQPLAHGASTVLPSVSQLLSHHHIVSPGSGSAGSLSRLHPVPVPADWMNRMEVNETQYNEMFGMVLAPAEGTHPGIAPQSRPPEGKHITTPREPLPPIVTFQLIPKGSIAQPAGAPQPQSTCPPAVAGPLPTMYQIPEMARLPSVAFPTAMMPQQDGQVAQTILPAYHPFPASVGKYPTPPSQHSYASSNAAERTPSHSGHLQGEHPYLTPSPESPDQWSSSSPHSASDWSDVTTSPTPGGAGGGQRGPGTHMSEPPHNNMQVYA

On to `C=CCOC(=O)[C@H]1[C@@H]2C(=O)O[C@@H](c3ccccc3)[C@@H](c3ccccc3)N2[C@@H](c2ccc(OCCOC(=O)[C@H]3C[C@H]4C(=O)N5CCC[C@H]5C(=O)N4[C@H]3c3ccc(O)cc3)cc2)[C@]12C(=O)Nc1ccc(I)cc12`, for which the composite z-score in [1] is 2.15; in test [2], 2.13; in [3], 0.555; in [4], 0.791; in [5], 1.71; in test [6], 2.72. Also, the composite z-score was determined as 1.44 in test [7], 2.72 in test [9] and 2.39 in test [10]. The z-score in test [8] was -0.269 (inactive).
Regarding `COc1ccc([Si](C)(C)[C@@H]2[C@@H](CC(=O)N3Cc4ccccc4C[C@H]3CO)O[C@]3(C(=O)N(C)c4c(Br)cc(C)cc43)[C@H]2C)cc1`, the composite z-score in test [1] was -0.184; in test [2], 1.03; in test [3], -0.083; in test [4] it was 0.441; in test [5] it was 0.557; in test [6] it was 0.815. For the same compound, the composite z-score in test [7] was 1.12; in test [9], 0.16; in test [10], -0.0672. Further, in [8], the z-score is -3.35 (inactive).
`COc1ccc(C(=O)Nc2ccc(CN3C(=O)[C@@]4(O[C@@H](CCn5cc([C@H](O)c6ccccc6)nn5)[C@H]([Si](C)(C)c5ccc(OC)cc5)[C@H]4C)c4ccccc43)cc2)cc1`: the composite z-score in test [1] was -0.197; in test [2] it was 0.315; in test [3], 0.484; in test [4], -0.164; in test [5], -0.244; in [6], 0.258. The composite z-score was 1.05 in [7], 0.217 in test [9] and -0.0391 in [10]. In addition, the z-score in test [8] was -2.48 (inactive).
On to `C=C(C)C1C(=C)CN([C@H](CO)c2ccccc2)C1=O` (stereo not given in full), for which the composite z-score in test [1] is 0.172; in [2], -0.605; in [3], -0.132; in [4] it was -0.205; in [5], -0.725; in test [6], -0.461. Also, the composite z-score in test [7] was -0.708; in test [9], -0.0839; in test [10], -0.0296. In test [8], the z-score was 0.0392 (inactive).
As to `CC1CC/C=C\[C@H]2OC34C=CCN(C(C)(C)C)C(=O)[C@H]3N(CCCCCCO)C(=O)[C@@H]4C2C(=O)O1` (stereo not given in full), the composite z-score in test [1] was 0.237; in test [2], -0.153; in [3] it was -0.149; in [4] it was 0.0097; in [5], -0.945; in test [6], 0.866. Further, the values for the composite z-score in [7], in [9] and in test [10] were 1.13, -0.222 and -0.0994, respectively. Also, the z-score in test [8] was -1.09 (inactive).
Regarding `C=C[C@H](COC(C)=O)N(C(=O)OC(C)(C)C)S(=O)(=O)c1ccc(Br)cc1`, the composite z-score in test [1] is 0.726; in test [2], 0.303; in [3], 0.278; in [4], 0.348; in [5], 1.33; in test [6], -0.243. Further, the composite z-score worked out at 0.652 in test [7], 1.23 in test [9] and 0.32 in test [10]. Further, the z-score in [8] is -1.89 (inactive).
Consider `COc1ccc(CCNC(=O)[C@@]2(C)c3ccccc3C(=O)N(Cc3cc(F)cc(C(F)(F)F)c3)[C@H]2c2ccc(CO)cc2)cc1`, for which the composite z-score was 0.498 in test [1]; -0.518 in test [2]; 0.0046 in [3]; -0.23 in [4]; 0.146 in test [5]; 0.499 in test [6]. The composite z-score is 0.969 in test [7], -0.247 in test [9] and 0.156 in test [10]. The z-score in [8] was -3.42 (inactive).
As to `O=C1OCCC/C=C\[C@H]2OC34C=CCN(c5ccc6ccccc6c5)C(=O)[C@H]3N(CCCCCCO)C(=O)[C@@H]4C12` (stereo not given in full), the composite z-score in [1] was 0.221; in test [2], -0.295; in test [3] it was -0.0824; in [4] it was -0.648; in test [5], -1.15; in test [6], -0.177. Further, the composite z-score in [7] was 1.25; in [9], -0.307; in [10] it was -0.0239. Moreover, the z-score in [8] is -0.824 (inactive).
With `CCOC(=O)C1=CCC(c2ccccc2)N(S(=O)(=O)CC[Si](C)(C)C)C1` (stereo not given), the composite z-score in [1] is -0.264; in test [2], 0.701; in [3], -0.137; in test [4] it was -0.765; in test [5] it was -0.606; in test [6], 0.0168. Moreover, the composite z-score in test [7] is -0.518; in test [9], -0.407; in [10] it was -0.0994. Also, the z-score in test [8] was -3.74 (inactive).
On to `C=CCOC(=O)[C@H]1[C@@H]2C(=O)O[C@@H](c3ccccc3)[C@@H](c3ccccc3)N2[C@@H](c2ccc(OCCOC(=O)[C@@H]3C[C@@H]4C(=O)N[C@@H](CCCCN(C)C)C(=O)N4[C@@H]3c3ccc(O)cc3)cc2)[C@]12C(=O)Nc1ccc(I)cc12`, for which the composite z-score is -0.617 in test [1]; 1.04 in test [2]; -0.0468 in test [3]; 0.589 in test [4]; 0.766 in [5]; 1.27 in test [6]. The composite z-score in [7] was 1.33; in [9], 0.429; in test [10], -0.112. Also, the z-score in [8] was -0.694 (inactive).
In the case of `O=C1OCCC/C=C\[C@H]2OC34C=CCN(Cn5nnc6ccccc65)C(=O)[C@H]3N(CCCCCCO)C(=O)[C@@H]4C12` (stereo not given in full), the composite z-score is 0.144 in test [1]; 1.57 in test [2]; -0.167 in test [3]; -1.04 in test [4]; -0.969 in test [5]; 0.0553 in [6]. The composite z-score in [7] is 1.25; in test [9] it was -0.582; in [10] it was -0.273. Moreover, the z-score in [8] was -0.584 (inactive).
In the case of `COC(=O)[C@@]1(Cc2ccc(F)cc2)[C@H]2c3cc(C(=O)N(C)C)n(Cc4ccc(S(C)(=O)=O)cc4)c3C[C@H]2CN1C(=O)c1ccccc1`, the composite z-score in [1] is 0.244; in test [2], 0.657; in test [3], 0.209; in test [4], 0.629; in test [5], 1.41; in test [6] it was 1.79. Further, the values for the composite z-score in test [7], in [9] and in test [10] were 1.19, 0.198 and 0.0274, respectively. In test [8], the z-score was 0.0659 (inactive).
`CCc1oc(CC[C@@H](CO)NC(=O)NCCn2cc(C3(O)CCCCC3)nn2)c(C(=O)OC)c1C(=O)OC`: the composite z-score in test [1] was -0.33; in [2], 0.979; in test [3], -0.0549; in test [4] it was 0.809; in test [5], 0.924; in test [6], 0.172. Also, the composite z-score is 1.23 in test [7], 0.457 in [9] and -0.353 in [10]. In test [8], the z-score was 0.306 (inactive).
Turning to `O=C1C2C=CC(C(O)C(c3ccccc3)c3ccccc3)N(n3cnnc3)C2C(=O)N1Cc1ccccc1` (stereo not given), the composite z-score in test [1] was -0.148; in test [2], 0.488; in [3], 0.129; in test [4], 0.784; in test [5], 0.492; in test [6], 0.429. In addition, the composite z-score turned out to be 1.19 in test [7], 0.578 in [9] and 0.446 in test [10]. For the same compound, in test [8], the z-score is 0.266 (inactive).
As to `[N-]=[N+]=NCc1ccccc1[C@H]1OC(c2ccc(OCCCO)cc2)=N[C@@]1(Cc1ccccc1)C(=O)NCc1ccccc1`, the composite z-score in test [1] was -0.0101; in [2], 0.742; in [3], -0.0184; in test [4], 1.27; in test [5], 1.24; in test [6] it was 2.05. In addition, the values for the composite z-score in [7], in test [9] and in test [10] were 0.921, 0.513 and -0.331, respectively. The z-score in test [8] was -1.5 (inactive).

The values above are taken from PubChem BioAssay.
